Laboratory results reported in the supplement of paper PMC9694430.
Where “and” joins values, the source holds several entries; their conditions need not be identical. Identical values can stand only once. Counter-ions that a name gives are not always drawn.

Columns and labels:
Test in all cases: thermal shift delta Tm vs DMSO control; higher = stronger stabilization (binding)
Conditions in all cases: 12.5 µM; protein concentration 2 µM
LOC_OS02G45750-cb003 = tested on: LOC_OS02G45750-cb003
In short: (§1)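 Rice kinase domain constructs were expressed in E. coli, purified, and tested by differential scanning fluorimetry with compound added in DMSO. Each well of a 96-well plate held 19.5 μl of 2 μM kinase in 100 mM potassium phosphate pH 7.5, 150 mM NaCl, 10% glycerol and 5 × SYPRO Orange, and fluorescence was read from 25°C to 95°C at 0.05°C/s. The melting temperature shift is the mean of triplicates, taken against protein with DMSO alone after Boltzmann fitting.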

LOC_OS02G54510-cb004 = tested on: LOC_OS02G54510-cb004
In short: as §1

LOC_OS03G04050-cb001 = tested on: LOC_OS03G04050-cb001
In short: as §1

LOC_OS03G12390-cb001 = tested on: LOC_OS03G12390-cb001
In short: as §1

LOC_OS03G27990-cb004 = tested on: LOC_OS03G27990-cb004
In short: as §1

LOC_OS03G50450-cb001 = tested on: LOC_OS03G50450-cb001
In short: as §1

LOC_OS03G50810-cb003 = tested on: LOC_OS03G50810-cb003
In short: as §1

LOC_OS04G35114-cb001 = tested on: LOC_OS04G35114-cb001
In short: as §1

LOC_OS04G38480-cb003 = tested on: T1, LOC_OS04G38480-cb003
T1 sequence (whole entry): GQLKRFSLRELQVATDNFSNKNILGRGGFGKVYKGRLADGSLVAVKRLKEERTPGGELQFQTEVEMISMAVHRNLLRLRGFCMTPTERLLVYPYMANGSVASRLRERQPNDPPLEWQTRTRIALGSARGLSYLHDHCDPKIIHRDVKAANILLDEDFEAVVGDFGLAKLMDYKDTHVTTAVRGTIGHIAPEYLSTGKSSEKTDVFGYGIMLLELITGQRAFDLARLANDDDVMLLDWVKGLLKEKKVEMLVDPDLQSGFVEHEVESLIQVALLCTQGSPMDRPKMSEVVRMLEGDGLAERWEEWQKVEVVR
In short: as §1

LOC_OS04G41100-cb001 = tested on: T2, LOC_OS04G41100-cb001
T2 sequence (whole entry): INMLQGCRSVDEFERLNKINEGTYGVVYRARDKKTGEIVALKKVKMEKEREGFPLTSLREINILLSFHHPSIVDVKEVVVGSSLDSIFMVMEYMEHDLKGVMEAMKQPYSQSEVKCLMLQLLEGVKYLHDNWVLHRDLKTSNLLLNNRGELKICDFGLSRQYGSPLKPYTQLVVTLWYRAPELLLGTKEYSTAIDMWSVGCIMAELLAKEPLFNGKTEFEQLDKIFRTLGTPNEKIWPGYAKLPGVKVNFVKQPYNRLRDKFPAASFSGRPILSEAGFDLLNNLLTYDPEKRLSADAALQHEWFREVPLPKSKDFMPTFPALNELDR
In short: as §1

Compound	thermal shift delta Tm (LOC_OS02G45750-cb003)	thermal shift delta Tm (LOC_OS02G54510-cb004)	thermal shift delta Tm (LOC_OS03G04050-cb001)	thermal shift delta Tm (LOC_OS03G12390-cb001)	thermal shift delta Tm (LOC_OS03G27990-cb004)	thermal shift delta Tm (LOC_OS03G50450-cb001)	thermal shift delta Tm (LOC_OS03G50810-cb003)	thermal shift delta Tm (LOC_OS04G35114-cb001)	thermal shift delta Tm (LOC_OS04G38480-cb003)	thermal shift delta Tm (LOC_OS04G41100-cb001)
O=C(Nc1nc2cccc(-c3ccc(CN4CCS(=O)(=O)CC4)cc3)n2n1)C1CC1 [Filgotinib (GLPG0634)]	1.04 °C	0.58 °C	0.6 °C	0.31 °C	0.64 °C	1.73 °C	0.86 °C	1.37 °C	1.66 °C	0.6 °C
Cc1cc(Nc2cc(CN3CCOCC3)c3nc(C)c(Cc4ccc(Cl)cc4F)n3n2)n[nH]1	3.56 °C	3.12 °C	-0.22 °C	1.36 °C	0.01 °C	0.47 °C	4.81 °C	2.03 °C	2.46 °C	3.22 °C
Cc1ccc(Nc2nccc(N(C)c3ccc4c(C)n(C)nc4c3)n2)cc1S(N)(=O)=O	3.91 °C	1.36 °C	0.35 °C	1.04 °C	0.21 °C	0.3 °C	1.55 °C	4.77 °C	1.08 °C	3.24 °C
CCCCCCCCCCCCCCCCn1cc[n+](Cc2ccccc2)c1C	-1.15 °C	-1.83 °C	-4.41 °C	-3.77 °C	0.11 °C	-1.25 °C	-4.07 °C	-2.5 °C	-5.2 °C	-1.35 °C
Cc1cc(Nc2nc(N[C@@H](C)c3ccc(F)cc3)c(C#N)cc2F)n[nH]1	4.55 °C	2.52 °C	0.11 °C	4.41 °C	0.57 °C	1.39 °C	4.44 °C	1.88 °C	2.31 °C	1.28 °C
O=C1Nc2ccc(I)cc2/C1=C/c1cc(Br)c(O)c(Br)c1	0 °C	1.04 °C	0.81 °C	6.08 °C	2.06 °C	1.49 °C	4.01 °C	1.76 °C	-0.73 °C	0.75 °C
CC(C)n1nc(-c2cc3cc(O)ccc3[nH]2)c2c(N)ncnc21 [Torkinib (PP242)]	1.42 °C	0.85 °C	0.29 °C	2.95 °C	0.64 °C	0.48 °C	0.71 °C	5.09 °C	1.25 °C	0.2 °C
Oc1cccc(-c2nc(N3CCOCC3)c3oc4ncccc4c3n2)c1	-0.07 °C	-0.06 °C	0.32 °C	0.43 °C	0.03 °C	0.47 °C	0.16 °C	0.22 °C	1.17 °C	0.89 °C
N=C(N)NC(=N)NCCc1ccccc1 [Phenformin HCl]	0.17 °C	-0.29 °C	0.17 °C	-0.23 °C	0.15 °C	0.26 °C	0.78 °C	-0.12 °C	0.97 °C	-0.08 °C
CCCCCCCCCCCCCCCCOP(=O)([O-])OCC[N+](C)(C)C [Miltefosine]	-1.69 °C	-3.98 °C	-6.02 °C	-3.65 °C	-2.36 °C	-1.33 °C	-3.31 °C	-3.53 °C	-0.41 °C	-0.66 °C
O=c1cc(N2CCOCC2)oc2c1ccc1ccccc12	0.57 °C	0.45 °C	0.58 °C	1.07 °C	0.27 °C	0.43 °C	0.29 °C	0.64 °C	2.01 °C	0.31 °C
Cc1cnc(-c2cnc(NCCNc3ccc(C#N)cn3)nc2-c2ccc(Cl)cc2Cl)[nH]1	1.15 °C and 1.22 °C	0.15 °C and -0.03 °C	0.11 °C and 0.6 °C	0.22 °C and 0.78 °C	0.17 °C and 0.28 °C	-0.06 °C and 0.47 °C	0.98 °C and 1.26 °C	0.11 °C and 0.59 °C	0.39 °C and 1.23 °C	0.54 °C and 0.66 °C
Cc1ccc(-n2nc(C(C)(C)C)cc2NC(=O)Nc2ccc(OCCN3CCOCC3)c3ccccc23)cc1 [Doramapimod (BIRB 796)]	-1.12 °C	0.33 °C	0.33 °C	-0.03 °C	0.31 °C	0.1 °C	0.01 °C	0.68 °C	0.95 °C	0.9 °C
COCC(=O)NC/C=C/c1ccc2ncnc(Nc3ccc(Oc4ccc(C)nc4)c(C)c3)c2c1	0.33 °C	-0.01 °C	0.28 °C	-0.25 °C	-0.01 °C	-0.22 °C	-0.16 °C	1.94 °C	0.14 °C	0.5 °C
COc1cc2ncnc(Nc3ccc(Oc4ccccc4)cc3C)c2cc1OC	1.39 °C	0.53 °C	0.35 °C	-0.19 °C	0.39 °C	0.77 °C	0.51 °C	4.14 °C	1.19 °C	-0.13 °C
C=CC(=O)Nc1cccc(Oc2nc(Nc3ccc(N4CCN(C)CC4)cc3)ncc2Cl)c1	3.96 °C	0.5 °C	0.53 °C	3.42 °C	2.49 °C	1.35 °C	4.77 °C	3.8 °C	1.67 °C	1.1 °C
NC(=O)c1cnc(N[C@@H]2CCCC[C@@H]2N)nc1Nc1cccc(-n2nccn2)c1	2.02 °C	2.55 °C	0.07 °C	1.42 °C	1.98 °C	3.61 °C	0.99 °C	1.31 °C	0.85 °C	0.63 °C
COc1ccccc1-c1cc(Nc2cccc(CS(N)(=O)=O)c2)ncn1	3.96 °C	0.61 °C	0.43 °C	0.77 °C	0.57 °C	0.51 °C	0.56 °C	1.63 °C	2.33 °C	0.8 °C
C[C@@H]1COCCN1c1cc(C2([S@](C)(=N)=O)CC2)nc(-c2cc[nH]c3nccc2-3)n1	0.39 °C	0.1 °C	0.32 °C	-0.31 °C	0.13 °C	0.46 °C	0.2 °C	2.45 °C	0.68 °C	0.52 °C
